The values below come from the supplement of paper PMC9950053.

Structures are written as SMILES. Counter-ions that a name gives are not always drawn.

In this assay the test system is Danio rerio larvae (5 dpf). As to the kind of experiment: 1-h baseline activity (% time moving, periods 1-6) minus DMSO control (percentage points); higher = more locomotor activity than DMSO larvae. As to conditions: 10 µM; exposure time: 3 h pre-incubation + 3 h imaging. How it is done: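 Wild-type 5 dpf zebrafish larvae (n=48 per drug, 96-well plates, 28.5 °C) were exposed to Tocris FDA-approved library compounds at 10 µM (0.1% DMSO) for 3 h before and 3 h during imaging. Images were taken every 6 s during visual (moving coloured lines) and acoustic stimuli, and larvae were tracked with the DeepLabCut-based Z-LaP Tracker. Each behavioural measure is the treated-group mean minus the DMSO vehicle control mean (n=844), in percentage points. This mapping covers compounds with 4-character plate codes.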
On to `CCN(C)C(=O)Oc1cccc([C@H](C)N(C)C)c1` [Rivastigmine tartrate], for which the 1-h baseline activity was 7.3.
The result for `CN1C[C@H](C(=O)N[C@]2(C)O[C@@]3(O)[C@@H]4CCCN4C(=O)[C@H](Cc4ccccc4)N3C2=O)C[C@@H]2c3cccc4[nH]cc(c34)C[C@H]21` [Dihydroergotamine mesylate] reads 1.07; that for `C=C1C[C@@H]2[C@H](CC[C@]3(C)C(=O)CC[C@@H]23)[C@@]2(C)C=CC(=O)C=C12` [Exemestane], -19.5.
For the compound `Cc1cccc([C@H](C)c2c[nH]cn2)c1C` [Dexmedetomidine hydrochloride], the 1-h baseline activity is -27.3.
In the case of `O=c1[nH]c2ccccc2n1C1CCN(CCCC(c2ccc(F)cc2)c2ccc(F)cc2)CC1` [Pimozide], the 1-h baseline activity was -18.2.
As for `COc1cc2c(cc1OC)C1CC(=O)C(CC(C)C)CN1CC2` (stereo unspecified) [Tetrabenazine], the 1-h baseline activity is -0.785.
The result for `CC(O)(CS(=O)(=O)c1ccc(F)cc1)C(=O)Nc1ccc(C#N)c(C(F)(F)F)c1` (stereo unspecified) [Bicalutamide] reads 3; that for `CC(C)C[C@H]1C(=O)N2CCC[C@H]2[C@]2(O)O[C@](NC(=O)[C@@H]3C=C4c5cccc6[nH]c(Br)c(c56)C[C@H]4N(C)C3)(C(C)C)C(=O)N12` [Bromocriptine mesylate], 16.1; that for `N[C@@H]1C[C@H]1c1ccccc1` [Tranylcypromine hydrochloride], -14.7.
The result for `CC[C@@H](C(N)=O)N1CCCC1=O` [Levetiracetam] reads 5.78; that for `C=CCN1C[C@H](C(=O)N(CCCN(C)C)C(=O)NCC)C[C@@H]2c3cccc4[nH]cc(c34)C[C@H]21` [Cabergoline], -9.92.
